According to PubChem BioAssay AID1159580 (chemical genetic matrix, 2015):
Where “and” joins values, the source holds several entries; their conditions need not be identical. Identical values can stand only once. In all, about 5,500 compounds went through this assay and about 2,000 (36%) were called active. Roughly 18% stayed inconclusive and do not appear here. Rule as the data show it: active = normalized growth mostly below about 0.91 (no sharp cut-off); inconclusive = no clear call, values can overlap the other calls; inactive = mostly above about 0.92. This is one part of the list.

Experiment: chemical genetic growth profiling, strain panel (AID 1159580);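 also: tested at 20 µM; growth read once vehicle control cultures reached saturation at 30 °C; 1 = growth at the plate median or of vehicle wells; lower values mean less growth of the strain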
Details: S. cerevisiae deletion strains, growth OD

Measured: normalized growth

NC(Cn1ccc(=O)c(O)c1)C(=O)O (configuration not stated)
inactive: locus YAL013W, strain DEP1, active compounds read low 1.01 | locus YAL021C, strain ccr4, active compounds read low 1 | locus YAL026C, strain drs2, active compounds read low 1.04 | locus YAL030W, strain snc1, active compounds read low 1.01 | locus YBL061C, strain skt5, active compounds read low 1.03 | locus YBR009C, strain hhf1, active compounds read low 0.992 | locus YBR021W, strain FUR4, active compounds read low 1.01 | locus YBR023C, strain chs3, active compounds read low 1.03 | locus YBR171W, strain sec66, active compounds read low 1.03 | locus YBR229C, strain ROT2, active compounds read low 1.02 | locus YBR231C, strain swc5, active compounds read low 1.01 | locus YBR279W, strain paf1, active compounds read low 1.03 | locus YCL011C, strain gbp2, active compounds read low 1.03 | locus YCL016C, strain dcc1, active compounds read low 1.04 | locus YCL029C, strain bik1, active compounds read low 0.98 | locus YCL061C, strain MRC1, active compounds read low 1.01 | locus YCL069W, strain vba3, active compounds read low 1.01 | locus YCR088W, strain abp1, active compounds read low 1.02 | locus YDL005C, strain med2, active compounds read low 1.03 | locus YDL035C, strain GPR1, active compounds read low 1.03 | locus YDL040C, strain nat1, active compounds read low 1.02 | locus YDL074C, strain BRE1, active compounds read low 1.03 | locus YDL101C, strain DUN1, active compounds read low 1.02 | locus YDL134C, strain PPH21, active compounds read low 1.01 | locus YDL185W, strain tfp1, active compounds read low 0.978 | locus YDL192W, strain arf1, active compounds read low 0.994 | locus YDR001C, strain nth1, active compounds read low 1.02 | locus YDR069C, strain doa4, active compounds read low 1.02 | locus YDR101C, strain arx1, active compounds read low 1 | locus YDR137W, strain rgp1, active compounds read low 1.05 | locus YDR150W, strain NUM1, active compounds read low 1.01 | locus YDR159W, strain sac3, active compounds read low 0.943 | locus YDR162C, strain NBP2, active compounds read low 1.02 | locus YDR195W, strain ref2 1.01 | locus YDR297W, strain sur2, active compounds read low 0.998 | locus YDR318W, strain mcm21, active compounds read low 0.992 | locus YDR334W, strain swr1, active compounds read low 1.02 | locus YDR335W, strain msn5, active compounds read low 1.03 | locus YDR388W, active compounds read low 0.993 | locus YDR392W, strain spt3, active compounds read low 0.959 | locus YDR502C, strain sam2, active compounds read low 1.01 | locus YEL003W, strain gim4, active compounds read low 1 | locus YEL037C, strain rad23, active compounds read low 1.02 | locus YEL061C, strain CIN8 (second series), active compounds read low 1.03 | locus YEL061C, strain CIN8, active compounds read low 1.01 | locus YER015W, strain faa2, active compounds read low 1.01 | locus YER016W, strain bim1, active compounds read low 1.05 | locus YER110C, active compounds read low 0.969 | locus YER111C, strain swi4, active compounds read low 1.02 | locus YER155C, strain BEM2 (second series), active compounds read low 1.01 | locus YER155C, strain BEM2, active compounds read low 1.01 | locus YER167W, strain BCK2, active compounds read low 1.03 | locus YFR010W, strain ubp6, active compounds read low 0.994 | locus YGL078C, strain dbp3, active compounds read low 1.01 | locus YGL086W, strain mad1, active compounds read low 1 | locus YGL167C, strain pmr1, active compounds read low 1.02 | locus YGL173C, strain kem1, active compounds read low 1 | locus YGL227W, strain vid30, active compounds read low 1.05 | locus YGL240W, strain doc1, active compounds read low 1 | locus YGL248W, strain PDE1, active compounds read low 1.02 | locus YGL253W, strain hxk2, active compounds read low 1.03 | locus YGR078C, strain PAC10, active compounds read low 1.02 | locus YGR135W, strain pre9, active compounds read low 1.02 | locus YGR229C, strain SMI1, active compounds read low 1.02 | locus YGR252W, strain gcn5, active compounds read low 1.07 | locus YHR013C, strain ard1, active compounds read low 1.05 | locus YHR027C, strain rpn1, active compounds read low 1.02 | locus YHR030C, strain SLT2, active compounds read low 1.01 and 1.02 | locus YHR079C, strain IRE1 (second series), active compounds read low 0.988 | locus YHR079C, strain IRE1, active compounds read low 1.04 | locus YHR094C, strain hxt1, active compounds read low 0.996 | locus YHR129C, strain ARP1, active compounds read low 1.01 | locus YHR142W, strain chs7, active compounds read low 1.03 | locus YHR200W, strain rpn10, active compounds read low 0.991 | locus YIL066C, strain RNR3, active compounds read low 1.02 | locus YIL073C, strain SPO22, active compounds read low 0.978 | locus YIL125W, strain kgd1, active compounds read low 1 | locus YIR030C, strain dcg1, active compounds read low 0.986 | locus YJL092W, strain hpr5, active compounds read low 1.01 | locus YJL095W, strain BCK1 (second series), active compounds read low 1.03 | locus YJL095W, strain BCK1, active compounds read low 1.02 and 1.01 | locus YJL115W, strain asf1, active compounds read low 1.02 | locus YJL129C, strain trk1, active compounds read low 1.03 | locus YJL134W, strain LCB3, active compounds read low 1.01 | locus YJL154C, strain vps35, active compounds read low 1.01 | locus YJL164C, strain tpk1, active compounds read low 0.996 | locus YJL166W, strain qcr8, active compounds read low 1.01 | locus YJL168C, strain set2, active compounds read low 0.99 | locus YJL187C, strain SWE1 (second series), active compounds read low 1.01 | locus YJL187C, strain SWE1, active compounds read low 1.01 | locus YJR043C, strain POL32, active compounds read low 1.01 | locus YJR066W, strain TOR1, active compounds read low 0.98
